Screening data (PubChem)
DT40 TDP1 no CPT: qHTS for Inhibitors of human tyrosyl-DNA phosphodiesterase 1 (TDP1): qHTS in cells in absence of CPT | AID 686978, 2013 | actives 15% (n = 420,000) | Potency, µM (top dose mostly 46.2 µM), for inactives: at the highest dose activity change, negative = growth inhibition, usual class: inhibitors | DT40 Tdp1-/- hTDP1 cells, no CPT, ATP luminescence, 48 h; note: nearly all actives have a fitted effect of over 55% in size
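Camptothecin absent (DMSO only). Human TDP1-complemented DT40 knockout cells, 400 cells/well, 37 °C for minimum 48 hr; ATP measured via CellTiter-Glo, 30 min dark incubation, luminescence.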
DT40 TDP1 CPT: growth inhibition of DT40 Tdp1-/-;hTDP1 cells with camptothecin (screen for TDP1 inhibitors); chicken DT40 Tdp1-/-;hTDP1 cells + 20 nM CPT, ATP luminescence, 48 h; Potency, µM (series often up to 46.2 µM), for the others: at the highest dose activity change, negative = growth inhibition, usual class: inhibitors; actives 12% (n = 420,000); note: nearly all actives have a fitted effect of over 55% in size
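Cell growth measured by CellTiter-Glo luminescence after a minimum 48 h, 37 C compound exposure with 20 nM CPT in Tdp1-knockout DT40 cells stably expressing hTDP1, seeded 400/well; qHTS titration format.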
TDP1 inh: TDP1 (human) enzyme inhibition; recombinant TDP1, AlphaScreen DNA substrate cleavage; Potency, µM (highest dose often 130 µM), for inactives: top-dose activity change, negative = inhibition, hits mostly inhibitors; actives 0.28% (n = 350,000); note: nearly all actives have a fitted effect of over 40% in size
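Enzyme-compound mixtures sat 15 min at room temperature, followed by a 5 min reaction with 15 nM final substrate and 10 min with AlphaScreen beads. Recombinant human Tdp1 was used at 1 nM final.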
VDR inhibitor: vitamin D3 receptor (human) inhibition; P11473; VDR-SRC2-3 peptide fluorescence polarization, 2 h; Potency, µM, without a hit: max response, negative = inhibition, usual class: inhibitors; actives 0.93% (n = 400,000); AID 504847
Target sequence (P11473 whole entry, looked up): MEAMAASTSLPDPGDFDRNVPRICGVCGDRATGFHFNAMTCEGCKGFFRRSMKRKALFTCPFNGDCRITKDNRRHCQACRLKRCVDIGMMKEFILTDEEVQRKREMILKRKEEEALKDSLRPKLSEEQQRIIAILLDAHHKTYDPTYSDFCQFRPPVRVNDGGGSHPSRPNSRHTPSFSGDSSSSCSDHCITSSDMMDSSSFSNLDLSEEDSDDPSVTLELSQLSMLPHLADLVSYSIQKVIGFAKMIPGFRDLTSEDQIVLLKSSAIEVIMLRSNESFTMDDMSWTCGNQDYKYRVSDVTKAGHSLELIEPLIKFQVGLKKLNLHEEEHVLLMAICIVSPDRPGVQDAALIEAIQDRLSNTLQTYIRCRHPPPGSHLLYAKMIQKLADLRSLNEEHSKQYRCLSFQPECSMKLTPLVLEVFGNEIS
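Inhibition of the VDR/SRC2-3 peptide interaction is quantified by fluorescence polarization. Compounds (23 nl, pintool) incubate with the reagents for 2 hours at ambient room temperature.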
KAT2A inh: blocks human GCN5L2 histone acetyltransferase | Q92830 | AID 504327 | actives 0.21% (n = 390,000) | GCN5L2 HAT assay, ThioGlo1 CoA-SH fluorescence | Potency, µM (doses to about 58.9 µM), inactives show at the highest dose activity change, negative = inhibition, hits mostly inhibitors
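Titration-based screen in which CoA formation is detected via maleimide probe ThioGlo1 (50uM) turning fluorescent on thiol reaction; substrates H3(1-25) 75uM and acetyl-CoA 70uM, GCN5L2 20nM, 20 min incubation at room temperature.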
PLK1 PBD inh: PLK1 (human) polo-box domain binding inhibition. P53350. Plk1 PBD binding of FITC phosphopeptide, fluorescence polarization. Potency, µM, for the others: max response, negative = inhibition, actives largely listed as inhibitors. actives 2.8% (n = 360,000); note: series mostly up to about 57 µM; nearly all actives have a fitted effect of over 65% in size
The depositor's hits bear a star; ? = inconclusive; . = no result shown; [ ] = dose if it differs, or a comment. Most compounds without a hit are left out; they make up all but 18% or so of the library. Calls come from the whole dose curve; as a rule, active = well fitted curve in the direction sought with a large enough effect; inconclusive = small, poorly fitted or top-dose-only effect, or another doubt; inactive = no such curve, though single readings can be large; an effect the other way counts as inactive or inconclusive. % is set by controls: 0 for no effect and ±100 for the full control effect; potency is the fitted concentration of half-maximal effect.

SMILES | DT40 TDP1 no CPT | DT40 TDP1 CPT | TDP1 inh | VDR inhibitor | KAT2A inh | PLK1 PBD inh
CC(CCc1ccccc1)NC(=O)C1CCCN(c2nnc(-n3cccc3)s2)C1 (stereo unspecified) | ? | 18µM* | -3% | -6% | -7% | 0%
COCCN(C(=O)COC(=O)/C=C/c1ccc2c(c1)OCO2)c1c(N)n(Cc2ccccc2)c(=O)[nH]c1=O | -8% | 6% | 0% | -17% | -1% | -3%
COc1ccc(CCNC(=O)C(=O)NCC(c2ccco2)S(=O)(=O)c2ccccc2)cc1OC (stereo unspecified) | ? | -28% | 8% | 9% | -3% | .
C=CCn1c(-c2ccc(OC)cc2)nc2ccccc21 | 9.2µM* | 18µM* | 1% | -4% | -5% | -6%
O=C(NCCN1C(=O)S/C(=C\c2cccc(Cl)c2Cl)C1=O)C1=COCCO1 | 2.6µM* | 1.5µM* | 0%[56.1 µM] | -27% | -26% | ?
c1ccc(-c2cc(-c3ccccc3)n3ncnc3n2)cc1 | 29µM* | ? | 0% | -1% | 0% | -6%
COc1ccc(OCCOc2ccc(C)nc2[N+](=O)[O-])cc1 | 2% | 0% | 4% | 14% | -3% | -5%
COc1cccc(C(=O)Nc2ccc3nc(N4CCC(C)CC4)cc(C)c3c2)c1 | 21µM* | 12µM* | 9% | -10% | -9% | .
CCOC(=O)C1(CC2CC2)CCN(C(=O)c2cc(C)nc3ccc(CC)cc23)CC1 | 18µM* | 21µM* | 1% | -1% | -1% | -13%
Cc1ccc2c(CN3CCN(C(=O)c4ccc(F)cc4)CC3)cc(=O)oc2c1 | -61% | 18µM* | 2% | 2% | -28% | .
Cc1ccc(N(Cc2ccccc2)C(=O)c2cc(S(=O)(=O)N3CCOCC3)ccc2F)cc1 | 7.3µM* | 18µM* | 2% | -16% | -2% | 11%
Cc1ccc(S(=O)(=O)c2cccc(S(=O)(=O)N3CCOCC3)c2)cc1S(=O)(=O)N1CCOCC1 | ? | -9% | 2% | 6% | -1% | -7%
CC(=O)Oc1oc(-c2ccccc2)nc1/C=N/c1ccccn1 | 21µM* | 16µM* | 4% | 22µM* | -9% | 9.5µM*
COc1ccccc1C(=O)NC(C)c1cccc2ccccc12 (stereo unspecified) | 3.7µM* | 8.2µM* | 5%[0.0935 µM] | -4% | -2% | 3%
CC(=O)Nc1ccc(/C(C)=N/Nc2nc(N3CCOCC3)nc(N3CCOCC3)n2)cc1 | 15µM* | ? | 3% | ? | -16% | 30µM*
COc1cc(-c2nc(S(=O)(=O)c3ccc(Cl)cc3)c(N3CCOCC3)o2)cc(OC)c1OC | 16µM* | ? | 7% | -17% | -1% | -4%
O=C(CSc1nc2ccccc2c(=O)n1Cc1ccco1)c1ccccc1 | 21µM* | 16µM* | -2% | -4% | -3% | -8%
CCN(CC)S(=O)(=O)c1cccc(-c2n[nH]c(=S)n2/N=C/c2ccc(OC)cc2)c1 | -9% | 3% | 11% | -18% | -14% | -29%
Cc1ccc(S(=O)(=O)N(C)C)cc1NC(=S)NC(=O)C12CC3CC(CC(C3)C1)C2 | 8.2µM* | 9.2µM* | 5% | 0% | -6% | -8%
Cc1cccc(NC(=O)CN2CCOCC2)c1C | 0% | 13% | . | -9% | 3% | -7%
FC(F)C(F)(F)Oc1cccc(Nc2nccn3c(-c4cccc5ccccc45)cnc23)c1 | ? | 16µM* | . | . | . | 2%
